The structures appear in SMILES notation. The campaign covered roughly 3,200 compounds. About 300 (9.4%) showed activity. The sample as a whole holds a higher share of actives than the screen did.

The assay deals with A673/TR/shEF. The experiment in a line: cell viability (LOESS-normalised, relative to median of negative controls) (log2 ratio); higher = more viable cells (less compound effect), active = hit call of the paper (over 3 MAD below the median). The note with it: treatment time: 72 h. In a few lines:
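Viability of A673/TR/shEF Ewing sarcoma cells was determined by CellTiter-Glo luminescence. The cells, at 1,500 per well in 384-well plates, were grown with or without doxycycline from 24 h before compound addition to switch on EWS-FLI1 shRNA knockdown, then exposed for three days to library compounds at two or more concentrations or to DMSO controls. Signals were LOESS-corrected plate by plate, normalised to the negative-control median and log2-transformed.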

The mark [1] stands for this setting: 0.103 µM, library screen: screen3, EWS-FLI1 expression: high (no doxycycline).
Where [2] appears, read: 0.103 µM, library screen: screen3, EWS-FLI1 expression: low (doxycycline-induced shRNA knockdown).
[3] abbreviates: 0.308 µM, library screen: screen3, EWS-FLI1 expression: high (no doxycycline).
The mark [4] stands for this setting: 0.308 µM, library screen: screen3, EWS-FLI1 expression: low (doxycycline-induced shRNA knockdown).
Where [5] appears, read: 0.926 µM, library screen: screen3, EWS-FLI1 expression: high (no doxycycline).
Setting [6] is: 0.926 µM, library screen: screen3, EWS-FLI1 expression: low (doxycycline-induced shRNA knockdown).
Where [7] appears, read: 2.8 µM, library screen: screen3, EWS-FLI1 expression: high (no doxycycline).
Where [8] appears, read: 2.8 µM, library screen: screen3, EWS-FLI1 expression: low (doxycycline-induced shRNA knockdown).
Where [9] appears, read: 8.3 µM, library screen: screen3, EWS-FLI1 expression: high (no doxycycline).
The mark [10] stands for this setting: 8.3 µM, library screen: screen3, EWS-FLI1 expression: low (doxycycline-induced shRNA knockdown).
Setting [11] is: 25 µM, library screen: screen3, EWS-FLI1 expression: high (no doxycycline).
The mark [12] stands for this setting: 25 µM, library screen: screen3, EWS-FLI1 expression: low (doxycycline-induced shRNA knockdown).
The mark [13] stands for this setting: 0.25 µM, library screen: screen1, EWS-FLI1 expression: high (no doxycycline).
The mark [14] stands for this setting: 0.25 µM, library screen: screen1, EWS-FLI1 expression: low (doxycycline-induced shRNA knockdown).
Setting [15] is: 2.5 µM, library screen: screen1, EWS-FLI1 expression: high (no doxycycline).
Setting [16] is: 2.5 µM, library screen: screen1, EWS-FLI1 expression: low (doxycycline-induced shRNA knockdown).

Take `Nc1ccccc1NC(=O)c1ccc(CNc2nccc(-c3cccnc3)n2)cc1`: the “cell viability (log2)” value by setting is: under setting [1], 0.0488 (inactive); under setting [2], 0.158 (inactive); under setting [3], 0.0583 (inactive); under setting [4], 0.0629 (inactive); under setting [5], -0.0966 (inactive); under setting [6], 0.141 (inactive). Further, the “cell viability (log2)” value is -0.554 (active) under setting [7]; 0.00492 (inactive) under setting [8]; -1.39 (active) under setting [9]; -0.431 (active) under setting [10]; -3.23 (active) under setting [11]; -1.08 (active) under setting [12].
For `Cc1ccc(NC(=O)c2ccc(CN3CCN(C)CC3)cc2)cc1Nc1nc(-c2cccnc2)cs1`, the “cell viability (log2)” value is 0.122 (inactive) under setting [1]; 0.0762 (inactive) under setting [2]; 0.0521 (inactive) under setting [3]; 0.0956 (inactive) under setting [4]; 0.0749 (inactive) under setting [5]; 0.0933 (inactive) under setting [6]. Further, the “cell viability (log2)” value under setting [7] was 0.0638 (inactive); the “cell viability (log2)” value under setting [8] was 0.131 (inactive); the “cell viability (log2)” value under setting [9] was 0.061 (inactive); the “cell viability (log2)” value under setting [10] was 0.0802 (inactive); the “cell viability (log2)” value under setting [11] is -0.709 (active); the “cell viability (log2)” value under setting [12] is 0.154 (inactive).
Consider `Cc1cn(-c2cc(NC(=O)c3ccc(C)c(Nc4nccc(-c5cccnc5)n4)c3)cc(C(F)(F)F)c2)cn1`, for which the “cell viability (log2)” value under setting [1] was 0.0821 (inactive); the “cell viability (log2)” value under setting [2] is 0.114 (inactive); the “cell viability (log2)” value under setting [3] was 0.0305 (inactive); the “cell viability (log2)” value under setting [4] was 0.0807 (inactive); the “cell viability (log2)” value under setting [5] was 0.00582 (inactive); the “cell viability (log2)” value under setting [6] was 0.101 (inactive). The “cell viability (log2)” value under setting [7] was -0.0305 (inactive); the “cell viability (log2)” value under setting [8] was 0.116 (inactive); the “cell viability (log2)” value under setting [9] was 0.0184 (inactive); the “cell viability (log2)” value under setting [10] was 0.0705 (inactive); the “cell viability (log2)” value under setting [11] was -0.057 (inactive); the “cell viability (log2)” value under setting [12] is 0.0892 (inactive).
In the case of `O=C(NCO)c1cccnc1`, the “cell viability (log2)” value is, setting by setting: under setting [13], 0.28; under setting [14], 0.147 (inactive); under setting [15], 0.255 (inactive); under setting [16], 0.103 (inactive).
In the case of `Cc1ccc(NC(=O)c2ccc(CN3CCN(C)CC3)cc2)cc1Nc1nccc(-c2cccnc2)n1`, the “cell viability (log2)” value under setting [1] is 0.102 (inactive); the “cell viability (log2)” value under setting [2] is 0.119 (inactive); the “cell viability (log2)” value under setting [3] was 0.178 (inactive); the “cell viability (log2)” value under setting [4] is 0.125 (inactive); the “cell viability (log2)” value under setting [5] was 0.121 (inactive); the “cell viability (log2)” value under setting [6] is 0.129 (inactive). For the same molecule, the “cell viability (log2)” value under setting [7] is 0.135 (inactive); the “cell viability (log2)” value under setting [8] is 0.128 (inactive); the “cell viability (log2)” value under setting [9] was 0.122 (inactive); the “cell viability (log2)” value under setting [10] is 0.126 (inactive); the “cell viability (log2)” value under setting [11] is -0.195 (active); the “cell viability (log2)” value under setting [12] is 0.146 (inactive).
With `Cc1ccncc1Nc1ncccc1C(=O)Nc1ccc(C2(C#N)CCCC2)cc1`, the “cell viability (log2)” value runs as follows: under setting [1], 0.0267 (inactive); under setting [2], 0.0194 (inactive); under setting [3], 0.0111 (inactive); under setting [4], -0.0325 (inactive); under setting [5], -0.00588 (inactive); under setting [6], -0.00768 (inactive). The “cell viability (log2)” value reads like this: under setting [7], -0.00204 (inactive); under setting [8], -0.0249 (inactive); under setting [9], 0.00934 (inactive); under setting [10], -0.0211 (inactive); under setting [11], -0.0197 (inactive); under setting [12], 0.0222 (inactive).
Regarding `CN1CCN(c2nc3ccccn3c(=O)c2/C=C2\SC(=S)N(CC3CCCO3)C2=O)CC1` (centres undefined), the “cell viability (log2)” value by setting is: under setting [13], 0.134 (inactive); under setting [14], 0.0801 (inactive); under setting [15], 0.0647 (inactive); under setting [16], 0.048 (inactive).
Consider `Cc1c(O)c(C(=O)CC(C)C)c2oc3c(C(=O)CC(C)C)c(O)c(C)c(O)c3c2c1O`, for which the “cell viability (log2)” value under setting [13] was 0.0407 (inactive), the “cell viability (log2)” value under setting [14] was 0.0843 (inactive), the “cell viability (log2)” value under setting [15] was 0.0935 (inactive) and the “cell viability (log2)” value under setting [16] is 0.0892 (inactive).
For `CC=C(C)C(=O)OC1[C@@H]2C=C3C4CC(=O)O[C@@H](c5ccoc5)[C@]4(C)CCC3[C@@](C)(C2=O)[C@@H](C(O)C(=O)OC)C1(C)C` (some centres undefined), the “cell viability (log2)” value runs as follows: under setting [13], 0.075 (inactive); under setting [14], -0.00745 (inactive); under setting [15], 0.149 (inactive); under setting [16], 0.0968 (inactive).
Regarding `CC(C)CCCC(C)C1CCC2C3CC=C4CC(=O)CCC4(C)C3CCC12C` (centres undefined), the “cell viability (log2)” value reads like this: under setting [13], 0.0196 (inactive); under setting [14], 0.0967 (inactive); under setting [15], 0.0967 (inactive); under setting [16], 0.133 (inactive).
Turning to `CC(=O)O[C@@H]1C[C@H]2C(C)(C)C(=O)[C@@H]3O[C@@H]3[C@]2(C)[C@H]2CC[C@@]3(C)[C@H](c4ccoc4)OC(=O)[C@H]4O[C@]43[C@@]21C`, the “cell viability (log2)” value by setting is: under setting [13], 0.0357 (inactive); under setting [14], 0.0669 (inactive); under setting [15], 0.155 (inactive); under setting [16], 0.138 (inactive).
With `COc1c2c(cc3ccoc13)C(=O)[C@H]1c3cc4c(cc3OC[C@H]1O2)OCO4`, the “cell viability (log2)” value is, setting by setting: under setting [13], 0.0834 (inactive); under setting [14], 0.0158 (inactive); under setting [15], 0.0793 (inactive); under setting [16], -0.0539 (inactive).
Taken in the same sequence, the figures for `CC1(C)COC(CC(=O)O)CN1` (centres undefined) were 0.11 (inactive), 0.00312 (inactive), 0.108 (inactive) and 0.0408 (inactive).
`CC(C)=CCC/C(C)=C/CC/C(C)=C/CO`: the “cell viability (log2)” value runs as follows: under setting [13], 0.153 (inactive); under setting [14], 0.0866 (inactive); under setting [15], 0.208 (inactive); under setting [16], 0.106 (inactive).
For the molecule `CC(=O)c1c(O)c(C)c(O)c2c1oc1c(C(C)=O)c(O)c(C)c(O)c12`, the “cell viability (log2)” value is, setting by setting: under setting [13], 0.0278 (inactive); under setting [14], -0.0408 (inactive); under setting [15], 0.0533 (inactive); under setting [16], 0.172 (inactive).
As for `COc1cc2c(cc1-c1coc3c4c(c(OC)cc3c1=O)OC(C)(C)C=C4)OCO2`, the “cell viability (log2)” value by setting is: under setting [13], 0.082 (inactive); under setting [14], 0.0865 (inactive); under setting [15], 0.173 (inactive); under setting [16], 0.0953 (inactive).
Taken in the same sequence, the figures for `COc1ccc2c(c1)O[C@H]1c3ccc(O)cc3OC[C@@H]21` were 0.225 (inactive), 0.129 (inactive), 0.184 (inactive) and 0.206 (inactive).
As to `NC(=O)NC(=O)Cc1ccccc1`, the “cell viability (log2)” value is, setting by setting: under setting [13], 0.103 (inactive); under setting [14], 0.215 (inactive); under setting [15], 0.184 (inactive); under setting [16], 0.139 (inactive).
Taken in the same sequence, the figures for `CC(C)(O)[C@H]1CC[C@]2(C)[C@H]3CC[C@@H]4[C@@]5(C)CCCC(C)(C)[C@@H]5[C@@H](O)C[C@@]4(C)[C@]3(C)CC[C@@H]12` were 0.0136 (inactive), 0.0775 (inactive), 0.0306 (inactive) and 0.112 (inactive).
`NNCCc1ccccc1`: the “cell viability (log2)” value under setting [13] is 0.0542 (inactive); the “cell viability (log2)” value under setting [14] is 0.11 (inactive); the “cell viability (log2)” value (0.25 µM, library screen: screen2, EWS-FLI1 expression: high (no doxycycline)) is 0.136 (inactive); the “cell viability (log2)” value (0.25 µM, library screen: screen2, EWS-FLI1 expression: low (doxycycline-induced shRNA knockdown)) was -0.0727 (inactive); the “cell viability (log2)” value under setting [15] was 0.2 (inactive); the “cell viability (log2)” value under setting [16] is 0.188 (inactive). In addition, the “cell viability (log2)” value reads like this: (2.5 µM, library screen: screen2, EWS-FLI1 expression: high (no doxycycline)) -0.435 (active); (2.5 µM, library screen: screen2, EWS-FLI1 expression: low (doxycycline-induced shRNA knockdown)) -0.392 (active).
As for `CCSc1nnc(-c2ccc([N+](=O)[O-])cc2)n1-c1ccccc1`, the “cell viability (log2)” value runs as follows: under setting [13], 0.0862 (inactive); under setting [14], 0.0888 (inactive); under setting [15], 0.0629 (inactive); under setting [16], 0.153 (inactive).
Taken in the same sequence, the figures for `CC(=O)O[C@@H]1CC[C@@]2(C)C(C[C@@H](OC(C)=O)[C@@]3(C)C4=CC(=O)O[C@@H](c5ccoc5)[C@]4(C)CCC23)C1(C)C` (some centres undefined) were -0.00795 (inactive), 0.0487 (inactive), 0.121 (inactive) and 0.0464 (inactive).
Taken in the same sequence, the figures for `CCOC(=O)c1oc2c(OC)c(O)cc(O)c2c(=O)c1-c1cc(OC)c(OC)c(OC)c1` were 0.036 (inactive), 0.0305 (inactive), -0.00359 (inactive) and -0.108 (inactive).
As for `COc1cccc(N2C(=O)C(=Cc3cccc(O)c3)SC2=S)c1`, the “cell viability (log2)” value reads like this: under setting [13], 0.113 (inactive); under setting [14], 0.0758 (inactive); under setting [15], 0.133 (inactive); under setting [16], 0.182 (inactive).
Taken in the same sequence, the figures for `COc1ccc(-c2c(OC)c3c(OC)c4c(cc3oc2=O)OC(C)(C)C=C4)cc1` were 0.0786 (inactive), 0.00334 (inactive), 0.211 (inactive) and 0.00828 (inactive).

The values above are taken from the supplement of paper PMC6089552.
